# Experimental data from PubChem BioAssay AID1159580 (chemical genetic matrix, 2015).
# Hit rate of the full screen: of about 5,500 compounds, about 2,000 (36%) were called active. Roughly 18% stayed inconclusive and do not appear here. The list shows a part of the results. A number with no mark means an inactive call. Rule as the data show it: active = normalized growth mostly below about 0.91 (no sharp cut-off); inconclusive = no clear call, values can overlap the other calls; inactive = mostly above about 0.92.
# Assay: chemical genetic growth profiling, strain panel (AID 1159580);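 also: tested at 20 µM; growth read once vehicle control cultures reached saturation at 30 °C; 1 = growth at the plate median or of vehicle wells; lower values mean less growth of the strain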
# Details: S. cerevisiae deletion strains, growth OD
smiles,measurement,setting,value
CCOc1ccc(C(=O)c2ccc(OC)c(O)c2O)cc1,normalized growth,"locus YAL021C, strain ccr4, hits give low values",0.958
same,normalized growth,"locus YAL026C, strain drs2, hits give low values",0.966
same,normalized growth,"locus YAL030W, strain snc1, hits give low values",1.02
same,normalized growth,"locus YBL061C, strain skt5, hits give low values",0.994
same,normalized growth,"locus YBR009C, strain hhf1, hits give low values",0.962
same,normalized growth,"locus YBR023C, strain chs3, hits give low values",0.977
same,normalized growth,"locus YBR171W, strain sec66, hits give low values",1.02
same,normalized growth,"locus YBR231C, strain swc5, hits give low values",0.939
same,normalized growth,"locus YBR279W, strain paf1, hits give low values",0.973
same,normalized growth,"locus YCL011C, strain gbp2, hits give low values",0.991
same,normalized growth,"locus YCL016C, strain dcc1, hits give low values",0.973
same,normalized growth,"locus YCL061C, strain MRC1, hits give low values",0.993
same,normalized growth,"locus YCL069W, strain vba3, hits give low values",1.01
same,normalized growth,"locus YCR088W, strain abp1, hits give low values",1.02
same,normalized growth,"locus YDL005C, strain med2, hits give low values",1.05
same,normalized growth,"locus YDL040C, strain nat1, hits give low values",1.01
same,normalized growth,"locus YDR001C, strain nth1, hits give low values",1.03
same,normalized growth,"locus YDR069C, strain doa4, hits give low values",0.974
same,normalized growth,"locus YDR137W, strain rgp1, hits give low values",0.913
same,normalized growth,"locus YDR159W, strain sac3, hits give low values",1.05
same,normalized growth,"locus YDR195W, strain ref2",1.15 [resistant] (active)
same,normalized growth,"locus YDR297W, strain sur2, hits give low values",1.01
same,normalized growth,"locus YDR334W, strain swr1, hits give low values",1.02
same,normalized growth,"locus YDR335W, strain msn5, hits give low values",0.993
same,normalized growth,"locus YDR392W, strain spt3, hits give low values",0.795
same,normalized growth,"locus YEL003W, strain gim4, hits give low values",0.964
same,normalized growth,"locus YEL037C, strain rad23, hits give low values",1.01
same,normalized growth,"locus YEL061C, strain CIN8 (second series), hits give low values",1.02
same,normalized growth,"locus YER015W, strain faa2, hits give low values",0.934
same,normalized growth,"locus YER016W, strain bim1, hits give low values",1.01
same,normalized growth,"locus YER111C, strain swi4, hits give low values",1.03
same,normalized growth,"locus YER155C, strain BEM2 (second series), hits give low values",0.842 (active)
same,normalized growth,"locus YFR010W, strain ubp6, hits give low values",1.01
same,normalized growth,"locus YGL167C, strain pmr1, hits give low values",0.997
same,normalized growth,"locus YGL173C, strain kem1, hits give low values",0.999
same,normalized growth,"locus YGL227W, strain vid30, hits give low values",1.03
same,normalized growth,"locus YGL240W, strain doc1, hits give low values",0.982
same,normalized growth,"locus YGL253W, strain hxk2, hits give low values",1
same,normalized growth,"locus YHR013C, strain ard1, hits give low values",0.961
same,normalized growth,"locus YHR027C, strain rpn1, hits give low values",1.01
same,normalized growth,"locus YHR030C, strain SLT2, hits give low values",0.892
same,normalized growth,"locus YHR079C, strain IRE1, hits give low values",0.913
same,normalized growth,"locus YHR142W, strain chs7, hits give low values",0.963
same,normalized growth,"locus YJL092W, strain hpr5, hits give low values",1.02
same,normalized growth,"locus YJL095W, strain BCK1 (second series), hits give low values",0.987
same,normalized growth,"locus YJL095W, strain BCK1, hits give low values",0.923
same,normalized growth,"locus YJL115W, strain asf1, hits give low values",1.04
same,normalized growth,"locus YJL129C, strain trk1, hits give low values",1.04
same,normalized growth,"locus YJL154C, strain vps35, hits give low values",1.03
same,normalized growth,"locus YJL164C, strain tpk1, hits give low values",0.964
same,normalized growth,"locus YJL166W, strain qcr8, hits give low values",0.959
same,normalized growth,"locus YJL187C, strain SWE1, hits give low values",1
same,normalized growth,"locus YJR066W, strain TOR1, hits give low values",0.826
same,normalized growth,"locus YKL160W, strain elf1, hits give low values",0.951
same,normalized growth,"locus YKR026C, strain gcn3, hits give low values",1.03
same,normalized growth,"locus YKR091W, strain srl3, hits give low values",1.02
same,normalized growth,"locus YLL001W, strain dnm1, hits give low values",0.981
same,normalized growth,"locus YLL026W, hits give low values",1.03
same,normalized growth,"locus YLL041C, strain sdh2, hits give low values",1.01
same,normalized growth,"locus YLR027C, strain aat2, hits give low values",0.986
same,normalized growth,"locus YLR113W, strain HOG1, hits give low values",0.953
same,normalized growth,"locus YLR221C, strain rsa3, hits give low values",0.977
same,normalized growth,"locus YLR258W, strain gsy2, hits give low values",1
same,normalized growth,"locus YLR262C, strain YPT6 (second series), hits give low values",0.875
same,normalized growth,"locus YLR320W, strain mms22, hits give low values",0.949
same,normalized growth,"locus YLR342W, strain FKS1, hits give low values",0.958
same,normalized growth,"locus YLR357W, strain rsc2, hits give low values",0.949
same,normalized growth,"locus YLR370C, strain arc18, hits give low values",1.02
same,normalized growth,"locus YLR384C, strain iki3, hits give low values",1.02
same,normalized growth,"locus YML120C, strain ndi1, hits give low values",0.997
same,normalized growth,"locus YMR058W, strain fet3, hits give low values",0.818 (active)
same,normalized growth,"locus YMR125W, strain sto1, hits give low values",1.02
same,normalized growth,"locus YMR129W, hits give low values",1.01
same,normalized growth,"locus YMR205C, strain PFK2, hits give low values",1.01
same,normalized growth,"locus YMR231W, strain pep5, hits give low values",0.992
same,normalized growth,"locus YNL071W, strain lat1, hits give low values",0.972
same,normalized growth,"locus YNL183C, strain NPR1, hits give low values",0.866
same,normalized growth,"locus YNL209W, strain ssb2, hits give low values",0.909 (active)
same,normalized growth,"locus YNL248C, strain rpa49, hits give low values",1.03
same,normalized growth,"locus YNL322C, strain KRE1 (second series), hits give low values",1.03
same,normalized growth,"locus YNR049C, strain mso1, hits give low values",1.06
same,normalized growth,"locus YOR001W, strain rrp6, hits give low values",0.996
same,normalized growth,"locus YOR070C, strain gyp1, hits give low values",0.989
same,normalized growth,"locus YOR080W, strain dia2, hits give low values",1.04
same,normalized growth,"locus YOR083W, strain WHI5, hits give low values",0.953
same,normalized growth,"locus YOR106W, strain vam3, hits give low values",0.892
same,normalized growth,"locus YOR231W, strain MKK1, hits give low values",0.94
same,normalized growth,"locus YOR265W, strain rbl2, hits give low values",1.01
same,normalized growth,"locus YOR270C, strain vph1, hits give low values",0.918
same,normalized growth,"locus YOR290C, strain snf2, hits give low values",0.955
same,normalized growth,"locus YPL051W, strain arl3, hits give low values",0.878 (active)
same,normalized growth,"locus YPL078C, strain atp4, hits give low values",0.957
same,normalized growth,"locus YPL106C, strain sse1, hits give low values",0.957
same,normalized growth,"locus YPL240C, strain hsp82, hits give low values",1.01
same,normalized growth,"locus YPL256C, strain CLN2, hits give low values",0.954
